PubChem BioAssay (NCI)
The panel holds about 83,000 compounds, 20% with a hit somewhere; the sample as a whole holds those more often.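 Plates (96-well) were seeded with cells, treated with compound at one concentration, and incubated for 48 hours before percent growth was determined.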 The source made the active and inactive calls. The calls were made as follows: active = growth percent below 10; inactive = the rest.

Tests used:
Experiment in all cases: NCI-60 one-dose screen, 48 h (100 = growth as untreated, 0 = no growth, -100 = all killed)
Settings in all cases: 10 µM unless noted
NCI-H23 lung = tested on: NCI-H23 lung
NCI-H322M lung = tested on: NCI-H322M lung
HOP-62 NSCLC = tested on: HOP-62 NSCLC
NCI-H460 lung = tested on: NCI-H460 lung
HOP-92 NSCLC = tested on: HOP-92 NSCLC
NCI-H522 lung = tested on: NCI-H522 lung
A549/ATCC NSCLC = tested on: A549/ATCC NSCLC
786-0 renal = tested on: 786-0 renal
COLO 205 colon = tested on: COLO 205 colon
DU-145 prostate = tested on: DU-145 prostate
K-562 leukemia = tested on: K-562 leukemia
MALME-3M melanoma = tested on: MALME-3M melanoma
MDA-MB-231 breast = tested on: MDA-MB-231 breast
RXF 393 renal = tested on: RXF 393 renal
SF-268 CNS = tested on: SF-268 CNS
SF-295 CNS = tested on: SF-295 CNS
SF-539 CNS = tested on: SF-539 CNS
UACC-257 melanoma = tested on: UACC-257 melanoma
M14 melanoma = tested on: M14 melanoma
HCT-15 colon = tested on: HCT-15 colon

Measured: growth

O=C(Nc1ccsc1C(=O)NC1CCCCC1)c1ccc(F)cc1
inactive: NCI-H23 lung 100% | NCI-H322M lung 116% | HOP-62 NSCLC 103% | NCI-H460 lung 98.3% | HOP-92 NSCLC 71.1% | NCI-H522 lung 108% | A549/ATCC NSCLC 103% | 786-0 renal 101% | COLO 205 colon 104% | DU-145 prostate 119% | K-562 leukemia 88.5% | MALME-3M melanoma 99.9% | MDA-MB-231 breast 87.2% | RXF 393 renal 95.6% | SF-268 CNS 104% | SF-295 CNS 110% | SF-539 CNS 101% | UACC-257 melanoma 114% | M14 melanoma 101% | HCT-15 colon 95.6%

CCN1C(=O)N(CC)C2Nn3c(s/c(=C4\C(=O)N(C(C)C)c5ccccc54)c3=O)=NC21 (stereo not given)
inactive: NCI-H23 lung 36.6% | NCI-H322M lung 61.3% | HOP-62 NSCLC 51.8% | NCI-H460 lung 21.3% | HOP-92 NSCLC 13.9% | NCI-H522 lung 27.2% | A549/ATCC NSCLC 30.4% | 786-0 renal 49.1% | DU-145 prostate 38% | K-562 leukemia 13.8% | MALME-3M melanoma 71.4% | MDA-MB-231 breast 24% | RXF 393 renal 44.5% | SF-268 CNS 51.8% | SF-295 CNS 19% | SF-539 CNS 11.5% | UACC-257 melanoma 28.9% | M14 melanoma 21.9% | HCT-15 colon 22.3%
active: COLO 205 colon 7.65%

Nc1ncnc(N)c1NC(=O)c1ccc(OCc2ccccc2)cc1
inactive: NCI-H23 lung 105% | NCI-H322M lung 100% | HOP-62 NSCLC 104% | NCI-H460 lung 107% | HOP-92 NSCLC 106% | NCI-H522 lung 91.3% | A549/ATCC NSCLC 103% | 786-0 renal 104% | COLO 205 colon 103% | DU-145 prostate 111% | K-562 leukemia 105% | MALME-3M melanoma 102% | MDA-MB-231 breast 104% | RXF 393 renal 107% | SF-268 CNS 104% | SF-295 CNS 103% | SF-539 CNS 95.5% | UACC-257 melanoma 104% | M14 melanoma 108% | HCT-15 colon 99.5%

COc1cc(C2C3=C(COC3=O)N(CCO)c3cc4c(cc32)OCCO4)cc(OC)c1O (stereo not given)
active: NCI-H460 lung -3.84% | NCI-H522 lung -23.4% | DU-145 prostate -8.77% | RXF 393 renal -45.7% | SF-295 CNS 2.74% | SF-539 CNS -31.2% | M14 melanoma -22.4%
inactive: NCI-H23 lung 35.8% | NCI-H322M lung 51.6% | HOP-62 NSCLC 32.9% | HOP-92 NSCLC 85.3% | A549/ATCC NSCLC 52.8% | 786-0 renal 19.8% | COLO 205 colon 18.2% | K-562 leukemia 12.5% | MALME-3M melanoma 64.7% | MDA-MB-231 breast 27.7% | SF-268 CNS 46% | UACC-257 melanoma 46.2% | HCT-15 colon 49.4%

O=C(Nc1ccc(F)cc1F)c1cc(Br)ccc1O
active: NCI-H23 lung -12.6% | NCI-H322M lung 0.898% | HOP-62 NSCLC -8.56% | NCI-H460 lung 4.52% | HOP-92 NSCLC -25.6% | NCI-H522 lung -12.2% | A549/ATCC NSCLC 5.78% | 786-0 renal 3.19% | COLO 205 colon 7.66% | K-562 leukemia 4.71% | MALME-3M melanoma -30.1% | MDA-MB-231 breast -29.9% | RXF 393 renal -5.34% | SF-268 CNS 7.16% | SF-295 CNS -24.5% | SF-539 CNS 4.41% | UACC-257 melanoma -15% | M14 melanoma 7.28% | HCT-15 colon 9.98%
inactive: DU-145 prostate 13.2%

CN(C)c1ccc(/C=C/c2ccnc3c(O)cccc23)cc1
inactive: NCI-H23 lung 34.8% | NCI-H322M lung 28.7% | HOP-62 NSCLC 20.3% | HOP-92 NSCLC 53.5% | COLO 205 colon 99.7% | DU-145 prostate 13.9% | MDA-MB-231 breast 36.5% | RXF 393 renal 36.1% | SF-268 CNS 12.5% | HCT-15 colon 26.7%
active: NCI-H460 lung 0.902% | NCI-H522 lung -10.9% | A549/ATCC NSCLC 3.5% | 786-0 renal -10.5% | K-562 leukemia 5.89% | MALME-3M melanoma -2.62% | SF-295 CNS -8% | SF-539 CNS 2.91% | UACC-257 melanoma -15.5% | M14 melanoma -22.5%

COc1c2ccoc2c(/C=C/C=O)c2oc(-c3ccccc3)cc(=O)c12
inactive: NCI-H23 lung 50.4% | NCI-H322M lung 87.7% | HOP-62 NSCLC 59.7% | NCI-H460 lung 89.4% | HOP-92 NSCLC 105% | NCI-H522 lung 67.9% | A549/ATCC NSCLC 91.3% | 786-0 renal 94.4% | COLO 205 colon 116% | DU-145 prostate 63.1% | K-562 leukemia 24.1% | MALME-3M melanoma 98% | MDA-MB-231 breast 66.3% | RXF 393 renal 79% | SF-268 CNS 39.8% | SF-295 CNS 51.3% | SF-539 CNS 38.3% | UACC-257 melanoma 108% | M14 melanoma 70.8%
active: HCT-15 colon 3.15%

COc1cc2nc(-c3cccc4cccnc34)nc(NC3CCN(Cc4ccccc4)CC3)c2cc1OC
active: NCI-H23 lung -72.2% | NCI-H322M lung -71.3% | HOP-62 NSCLC -73.9% | NCI-H460 lung -73.6% | HOP-92 NSCLC -73.2% | NCI-H522 lung -52.1% | A549/ATCC NSCLC -72.7% | 786-0 renal -71.4% | COLO 205 colon -75.5% | DU-145 prostate -93.6% | K-562 leukemia -49.4% | MALME-3M melanoma -76.6% | MDA-MB-231 breast -89.5% | RXF 393 renal -79.8% | SF-268 CNS -68.8% | SF-295 CNS -87.2% | SF-539 CNS -86.6% | UACC-257 melanoma -62.4% | M14 melanoma -80% | HCT-15 colon -80.9%
